Source: PubChem BioAssay
An excerpt weighted towards active compounds, which were near 19% of everything screened.
DT40 TDP1 CPT: DT40-hTDP1 cell growth loss with CPT | AID 686979 | Potency, µM (top dose mostly 46.2 µM), for the others: top-dose activity change, negative = growth inhibition, hits mostly inhibitors | hit rate 12% among 420,000 | chicken DT40 Tdp1-/-;hTDP1 cells + 20 nM CPT, ATP luminescence, 48 h; also: nearly all actives have a fitted effect of over 55% in size
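Chicken DT40 Tdp1-/- cells stably complemented with human TDP1 were seeded at 400 cells/well in medium containing 20 nM camptothecin, exposed to pin-transferred compounds, and grown at 37 °C for at least 48 hr. Viability was read as ATP luminescence.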
DT40 TDP1 no CPT: qHTS for Inhibitors of human tyrosyl-DNA phosphodiesterase 1 (TDP1): qHTS in cells in absence of CPT. DT40 Tdp1-/- hTDP1 cells, no CPT, ATP luminescence, 48 h. Potency, µM (top dose mostly 46.2 µM), for inactives: at the top dose activity change, negative = growth inhibition, most hits filed as inhibitors. hit rate 15% among 420,000. AID 686978, 2013; also: nearly all actives have a fitted effect of over 55% in size
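Readout: luminescence from CellTiter-Glo after 30 min in the dark at RT. Cells: DT40 Tdp1-/- with stable hTDP1, 400/well. Exposure: compounds alone, ≥48 hr, 37 °C.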
VP16 counter: Gal4-VP16 reporter inhibition counter-screen; Potency, µM (top dose mostly 53.6 µM), for the others: at the highest dose activity, negative = inhibition, actives largely listed as inhibitors; hit rate 3.5% among 310,000; AID 2546; Drosophila S2 Gal4-VP16 UAS-luciferase, luminescence, 20 h;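 also: Gal4-VP16 expression switched on by copper sulfate through the metallothionein promoter; nearly all actives have a fitted effect of over 50% in size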
TDP1 inh: TDP1 (human) enzyme inhibition. Q9NUW8. recombinant TDP1, AlphaScreen DNA substrate cleavage. Potency, µM (highest dose often 130 µM), without a hit: at the top dose activity change, negative = inhibition, usual class: inhibitors. hit rate 0.28% among 350,000; also: nearly all actives have a fitted effect of over 40% in size
Target sequence (Q9NUW8 whole entry, looked up): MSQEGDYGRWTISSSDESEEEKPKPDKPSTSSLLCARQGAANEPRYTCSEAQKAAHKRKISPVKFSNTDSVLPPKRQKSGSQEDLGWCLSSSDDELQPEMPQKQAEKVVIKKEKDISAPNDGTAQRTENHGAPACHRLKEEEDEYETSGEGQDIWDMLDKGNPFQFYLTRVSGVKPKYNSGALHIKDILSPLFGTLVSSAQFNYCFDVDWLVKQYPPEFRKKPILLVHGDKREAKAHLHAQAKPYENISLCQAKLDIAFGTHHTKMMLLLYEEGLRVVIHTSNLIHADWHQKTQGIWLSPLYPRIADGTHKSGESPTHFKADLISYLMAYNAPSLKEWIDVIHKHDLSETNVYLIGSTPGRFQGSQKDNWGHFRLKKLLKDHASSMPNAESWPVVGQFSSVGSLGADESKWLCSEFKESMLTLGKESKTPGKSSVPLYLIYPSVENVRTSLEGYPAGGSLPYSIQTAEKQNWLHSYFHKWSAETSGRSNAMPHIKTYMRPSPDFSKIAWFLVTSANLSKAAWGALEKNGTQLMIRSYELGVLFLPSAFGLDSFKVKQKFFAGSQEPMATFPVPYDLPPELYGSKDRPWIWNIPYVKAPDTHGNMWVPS
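Signal: AlphaScreen proximity between streptavidin donor and anti-FITC acceptor beads on intact substrate. Reaction: Tdp1 1 nM, substrate 15 nM final, 5 min RT after 15 min compound preincubation.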
RORg inh: blocks mouse ROR gamma transcriptional activity; AID 2551; P51450; Potency, µM (series often up to 53.6 µM), without a hit: at the highest dose activity change, negative = inhibition, usual class: inhibitors; Drosophila S2 Gal4-RORgamma UAS-luciferase reporter, 20 h; hit rate 5.4% among 310,000; also: nearly all actives have a fitted effect of over 60% in size
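Stably transfected Drosophila Schneider cells are the test system, with ROR gamma fused to Gal4 and luciferase under UAS control; luminescence is read after 20 hr of 700 uM copper sulfate induction at ambient temperature.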
* = called active by the depositor; ? = inconclusive; · = no result given; ! = not active in a repeat; [ ] = dose if it differs, or a comment. Calls follow the shape of the dose curve; as a rule, active = well fitted curve in the direction sought with a large enough effect; inconclusive = small, poorly fitted or top-dose-only effect, or another doubt; inactive = no such curve, though single readings can be large; an effect the other way counts as inactive or inconclusive. % is scaled to controls: 0 for no effect and ±100 for the full control effect; potency is read from the fitted curve at half-maximal effect.

SMILES | DT40 TDP1 CPT | DT40 TDP1 no CPT | VP16 counter | TDP1 inh | RORg inh
O=C(CSc1nnc(-c2ccccc2)n1Cc1ccco1)NCc1ccc2c(c1)OCO2 | -13% | -19% | 0% | 7% | 10%
COc1cccc(CNC(=O)COC(=O)c2cc([N+](=O)[O-])ccc2N2CCCC2)c1 | 16µM* | 23µM* | · | 3% | ·
c1ccc(-c2csc(N3CCCCCC3)n2)cc1 | -23% | ? | ? | 3% | ?
Cc1ccc(NC(=O)CSc2nncs2)cc1Cl | -14% | -2% | · | 0% | ·
CCCCCc1ccc(S(=O)(=O)NCCc2ccncc2)cc1 | 21µM* | 16µM* | -25% | 2% | 21%
CC(C)Cn1c(-c2ccc(Br)cc2)c[nH]c1=S | 16µM* | 15µM* | 1.6µM* | 5% | 0.63µM*
CN1CCN(c2ccc(-c3ccc4ccccc4n3)cc2)CC1 | ? | 18µM* | ? | -3% | 0.32µM*
COc1ccccc1NS(=O)(=O)c1cccc(NC(=O)c2ccc3ccccc3n2)c1 | 21µM* | 16µM* | ? | 7% | ?
COc1ccc(C(CCN2CCCC(C)C2)c2c(OC)cc(OC)c3c(C)cc(=O)oc23)cc1 (stereo not drawn) | 13µM* | 23µM* | -17% | 10% | 6%
CCCN(CC(=O)Nc1ccccc1C)C(=O)c1cc2ccccc2oc1=O | 4% | 0% | · | · | ·
CCc1ccccc1Nc1nn2c(=O)c3ccc(C(=O)NCc4ccccc4OC)cc3nc2s1 | 12µM* | ? | · | -14% | ·
Cc1cccc(CSc2nc3cc(C(=O)NC4CCCC4)ccc3c(=O)n2Cc2ccccc2)c1 | -20% | -22% | · | 3% | ·
N=c1n(CCN2CCCCC2)c2ccccc2n1CC(O)COc1ccc(Cl)cc1Cl (stereo not drawn) | 3.7µM* | 4.6µM* | · | · | ·
Cc1cccc(NC(=O)Nc2ccc([N+](=O)[O-])cc2)n1 | -4% | -8% | ? | 3% | -34%
O=C(N/N=C/c1ccccn1)c1ccco1 | -9% | -5% | -9% | 4% | -18%
Cc1cccc(C2CC(=O)Nc3cc4c(cc32)OCO4)c1 (stereo not drawn) | ? | 21µM* | · | 0%[12.3 µM] | ·
COc1ccc(NC(=O)N2CCC3(CC2)CCN(S(=O)(=O)c2ccccc2)CC3)cc1 | -8% | ? | ? | · | ?
Cc1cc(N2CCOCC2)ncc1[N+](=O)[O-] | -11% | -5% | -5% | 3% | -10%
Clc1ccccc1Nc1nc(-c2ccncc2)nc2ccccc12 | 29µM* | 16µM* | -2% | · | 0%
CCOC(=O)c1c(C)[nH]c(C(=O)OCC(=O)Nc2ccc(Cl)cn2)c1C | -1% | -2% | · | -3% | ·
CCc1ccccc1NC(=O)c1sc2nc(C)cc(C)c2c1N | 18µM* | ? | 2% | · | 41%
COc1ccccc1C1CCN(C(=O)c2ccccc2)CC1 | -27% | ? | -5% | · | -13%
Cc1cc(C)c(OCC(=O)Nc2cccc(NC(=O)c3ccco3)c2)c(Br)c1 | 23µM* | 13µM* | 3% | 8% | 37%
COc1ccc(C(=O)N(Cc2ccco2)Cc2ccccc2F)cc1Cl | 21µM* | 16µM* | · | 7% | ·
Cc1ccc(Sc2cc(NCCCO)c([N+](=O)[O-])c3nonc23)cc1 | 2.3µM* | 2.9µM* | -8% | 2% | -13%
SMILES | DT40 TDP1 CPT | DT40 TDP1 no CPT | VP16 counter | TDP1 inh | RORg inh
CC(C)Sc1nc2ccccc2c(=O)[nH]1 | -29% | -2% | -8% | -3% | 20%
O=C(Nc1ccccc1)N1CCCN(Cc2ccccc2F)C1 | ? | ? | -3% | 0% | -4%
CCCN(C(=O)c1cccc(-n2cccc2)c1)c1c(N)n(Cc2ccccc2)c(=O)[nH]c1=O | -9% | -6% | · | 45µM* | ·
COc1ccc(CNc2ncnc3c2[nH]c2cc(OC)c(OC)cc23)cc1 | ? | ? | -11% | · | 6%
Nc1nc(-c2ccccc2)c(N=Nc2cccc3ccccc23)s1 | 23µM* | 16µM* | ? | 11% | 31%
CCCCn1c(SCC(=O)Nc2cc(C(F)(F)F)ccc2Cl)nnc1C(CC)N(C)C (stereo not drawn) | ? | 21µM* | 9% | 1% | -25%
Cc1nc2ccccc2c(=O)n1/N=C/c1cc(Br)ccc1O | ? | ? | ? | · | 13µM*
CCC1CCCCN1C(=S)NC(=O)c1cccc([N+](=O)[O-])c1 (stereo not drawn) | ? | ? | -89% | 5% | 0.28µM*
CSCc1c(C(=O)NC2CCCc3ccccc32)oc2ccccc12 (stereo not drawn) | ? | ? | -7% | 7% | 12%
Cc1ccc(-n2ncc(C(=O)NCCN3CCN(C)CC3)c2C2CCN(C(=O)OC(C)(C)C)CC2)cc1C | ? | ? | · | 4% | ·
S=C1NC[C@H](CC2CCCCC2)N1CCc1cccc2ccccc12 | ? | ? | 0.63µM* | -8% | 0.25µM*
COc1ccc(N2C=C3C(=O)C(C)(OC(=O)C4CCCC4)C(=O)C=C3C=C2c2ccsc2)cc1 (stereo not drawn) | · | · | · | 7%[21 µM] | ·
O=C(Cc1ccccc1[N+](=O)[O-])N/N=C/c1cccnc1 | -24% | 0% | 6% | 4% | -13%
Fc1ccc(SCCc2ccncc2)cc1 | ? | 18µM*! | 0% | -2% | 12%
Cc1ccccc1C1=CCN(c2ncc(NC(=O)c3ccc(Cl)cc3)cc2C(=O)O)CC1 | ? | 23µM* | · | -6% | ·
COC(=O)c1ccc(OC(=O)c2ccccn2)cc1 | -1% | -10% | 8% | -3% | -1%
CCC1CCCCN1C(=O)c1c(-c2ccccc2)noc1C (stereo not drawn) | ? | ? | -10% | -3% | -8%
CCc1nc(Nc2ccccc2OC)c2oc3ccccc3c2n1 | ? | ? | 0% | · | ?
CCc1nc2ccc(C(=O)NCCC(C)C)cn2c1N(C)Cc1ccc(OC)cc1 | ? | 16µM* | · | · | ·
Nc1nc(NC2CCCC2)cc(=O)[nH]1 | 0% | -8% | · | · | ·
O=C(O)c1cn(-c2ccc(F)cc2)c2cc(N3CCNCC3)c(F)cc2c1=O | ? | 16µM* | 1% | 7%[56.1 µM] | -7%
CCOC(=O)C1CCCN(c2nc(C)nc3c2oc2ccccc23)C1 (stereo not drawn) | 15µM* | 21µM* | ? | -2% | ?
